Screening data as filed in PubChem BioAssay.
This is a sample that favours compounds with a hit; in the whole collection about 10% have one here.
hNpr1 antagonist = blocks ANP-stimulated signaling of human Npr1 receptor | P16066 | HEK293 hNpr1 GloSensor cGMP, ANP-stimulated luminescence | Potency, µM (highest dose often 46.3 µM), hits mostly inhibitors | hit rate 1.6% among 76,000; calls by dose curve; also: nearly all actives have a fitted effect of over 60% in size
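HEK293 cells stably expressing human Npr1 and cGMP GloSensor pGS-40F, loaded 2 h with 2% GloSensor reagent, given compound 30 min at room temperature. Luminescence read before and 20 min after 0.1 nM hNppA.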
3T3 cytotox = NIH 3T3 cell cytotoxicity. hit rate 4.3% among 94,000. AID 1345082. Potency, µM (titrated, usually from 96.7 µM), actives largely listed as inhibitors. NIH 3T3 viability, CellTiter-Glo ATP luminescence, 48-72 h; also: nearly all actives have a fitted effect of over 55% in size
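Cytotoxicity is measured as loss of cellular ATP: NIH 3T3 cells (400/well) are exposed to compound for 48 or 72 hr at 37 °C, then CellTiter-Glo luminescence is imaged after 10 min at room temperature.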
GPT2 inhibitor = blocks human glutamate pyruvate transaminase 2; Recombinant GPT2, coupled pyruvate oxidase/HRP Amplex Red fluorescence; Potency, µM (series often up to 57.7 µM), most hits filed as inhibitors; Q8TD30; hit rate 0.25% among 100,000; also: nearly all actives have a fitted effect of over 60% in size
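Recombinant GPT2 (10ng/uL) with 250uM a-KG and 2mM L-alanine, 30 min at room temperature, in HEPES pH 7.5 buffer. Pyruvate detected by pyruvate oxidase/HRP/Amplex Red fluorescence after 30 min in the dark; AOA (50uM) as positive control.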
HEK cytotox = cytotoxic compounds in HEK 293 cells; HEK 293 viability, ATP luminescence (CellTiter-Glo), 48-72 h; Potency, µM (highest dose often 115 µM), usual class: inhibitors; hit rate 6.6% among 94,000; AID 1345083; also: nearly all actives have a fitted effect of over 60% in size
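Viability of HEK 293 cells, plated at 250 cells/well, was judged by cellular ATP after compound treatment for 48 or 72 hr. Luminescence was imaged 10 min after CellTiter-Glo addition at room temperature.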
FLuc inh = Photinus pyralis luciferase inhibition | P08659 | purified P. pyralis luciferase, luminescence, biochemical | Potency, µM (top dose mostly 115 µM), hits mostly inhibitors | hit rate 2.5% among 76,000; also: nearly all actives have a fitted effect of over 65% in size
Target sequence (P08659 whole entry, looked up): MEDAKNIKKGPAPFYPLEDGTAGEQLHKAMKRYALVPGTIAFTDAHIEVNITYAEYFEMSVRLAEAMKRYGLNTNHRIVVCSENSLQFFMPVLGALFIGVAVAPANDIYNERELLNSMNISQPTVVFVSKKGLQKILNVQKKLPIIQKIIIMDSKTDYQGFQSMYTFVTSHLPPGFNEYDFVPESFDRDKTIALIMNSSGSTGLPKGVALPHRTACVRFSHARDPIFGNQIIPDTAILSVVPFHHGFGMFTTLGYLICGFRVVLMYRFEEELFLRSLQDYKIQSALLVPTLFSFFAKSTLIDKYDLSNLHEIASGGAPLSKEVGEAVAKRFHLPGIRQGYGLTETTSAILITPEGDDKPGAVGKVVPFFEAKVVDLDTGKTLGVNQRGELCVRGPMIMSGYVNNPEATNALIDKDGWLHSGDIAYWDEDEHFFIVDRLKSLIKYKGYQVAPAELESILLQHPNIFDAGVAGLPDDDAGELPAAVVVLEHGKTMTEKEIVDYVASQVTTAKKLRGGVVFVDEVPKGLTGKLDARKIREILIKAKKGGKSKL
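Purified 10nM P. pyralis luciferase with 10uM D-luciferin and 10uM ATP in 50mM Tris acetate pH 7.5, 10mM Mg acetate, 0.01% Tween-20, 0.05% BSA. qHTS titration; luminescence read by CCD imager.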
Of the large screens only hits and unclear results are named; the others gave an inactive call. Unless noted, calls follow the shape of the dose curve; as a rule, active = well fitted curve in the direction sought with a large enough effect; inconclusive = small, poorly fitted or top-dose-only effect, or another doubt; inactive = no such curve, though single readings can be large; an effect the other way counts as inactive or inconclusive.

C[C@]1(CO)[C@H]2Cc3sc(NC(=O)c4c(F)cccc4F)nc3[C@@H](CC(=O)NC3CCCC3)[C@]2(C)CC[C@H]1O	3T3 cytotox inconclusive, HEK cytotox inconclusive
C#CCNC(=O)c1cc(-c2ccc(C(F)(F)F)cc2)nc2c1cnn2C	3T3 cytotox inconclusive, HEK cytotox 25µM (no result: hNpr1 antagonist, GPT2 inhibitor, FLuc inh)
Cc1cc(C)cc(-c2ccc(CN3CCCC(NC(=O)N(C)C)C3)cc2)c1 (centres undefined)	3T3 cytotox inconclusive, HEK cytotox 31.6µM (no result: hNpr1 antagonist, FLuc inh)
O=C(NCc1ccco1)C1CCCCC(=O)N1Cc1ccccc1 (centres undefined)	GPT2 inhibitor inconclusive (no result: hNpr1 antagonist, FLuc inh)
COCCOC(=O)N1CCC(Oc2cnc3c(ccn3-c3cncnc3)c2)CC1	3T3 cytotox inconclusive, HEK cytotox inconclusive
O=C1[C@@H]2C[C@@H](CN2Cc2cnc3ccccc3c2)Oc2ccccc2N1Cc1ccccc1	3T3 cytotox inconclusive, HEK cytotox 50µM
CCn1cc(C(=O)N2CC(=O)N(CCc3ccccc3)CC(OCc3cccc(OC)c3)C2)cn1 (centres undefined)	none
CC(C)C1=NOC2(CCN(C(=O)c3ccc4c(c3)OCO4)CC2)C1	none
Cc1cn2nc(C(=O)Nc3ccc(N(C)C)cc3)cc2c(N(C)Cc2ccccc2)n1	3T3 cytotox inconclusive, GPT2 inhibitor inconclusive, HEK cytotox inconclusive, FLuc inh 2.51µM
COC(=O)N1CCCC(N2C(=O)c3c(c(C)nn3-c3ccccc3)C2C)C1 (centres undefined)	HEK cytotox inconclusive (no result: hNpr1 antagonist, GPT2 inhibitor, FLuc inh)
Cc1ccc(OCc2nc(C3CCN(S(=O)(=O)Cc4ccccc4F)C3)no2)cc1 (centres undefined)	hNpr1 antagonist inconclusive, 3T3 cytotox inconclusive, HEK cytotox 25µM
CCCN1CCN(C(=O)c2c(OCC3CC3)cc(=O)n3c2CCOCC3)CC1	none (no result: hNpr1 antagonist, FLuc inh)
O=C(c1ccc(F)cc1)N1CCCC(CN2CCCC2)CC1 (centres undefined)	GPT2 inhibitor inconclusive (no result: hNpr1 antagonist, FLuc inh)
COc1ccc(CNC(=O)[C@@H](C)C2CC[C@@]3(C)CC[C@H](NC(=O)COc4ccccc4)[C@@H](C)[C@@H]3[C@H]2O)cc1 (some centres undefined)	hNpr1 antagonist inconclusive, 3T3 cytotox 31.6µM, HEK cytotox 22.4µM
COc1cc(F)ccc1-c1cc2c(ccn2CC2CCN(C)CC2)c(N2CCOCC2)n1	3T3 cytotox 70.8µM, HEK cytotox 100µM
C1CC(Cc2noc(C3CCOCC3)n2)CN1 (centres undefined)	3T3 cytotox inconclusive, HEK cytotox 79.4µM
O=C(Cc1ccc(C(F)(F)F)cc1)NC1CCN(Cc2cccc(-c3cccs3)c2)CC1	3T3 cytotox inconclusive, HEK cytotox inconclusive (no result: hNpr1 antagonist, FLuc inh)
CN(C)C(=O)c1cc(-c2cccnc2)nc2c1cnn2C	none (no result: hNpr1 antagonist, FLuc inh)
O=C(c1cccc(F)c1)N1CCC2(CC1)NC(=O)N(c1ccccc1Cl)N2	3T3 cytotox inconclusive, HEK cytotox inconclusive
Cc1oc2ccn(Cc3ccc(F)cc3)c(=O)c2c1C(=O)NC1CCCCCC1	3T3 cytotox inconclusive, HEK cytotox 35µM
Cc1nnc2ccc(N3CCN(S(C)(=O)=O)CC3)nn12	none (no result: hNpr1 antagonist, GPT2 inhibitor, FLuc inh)
Cc1ccccc1C(=O)N(C)C1CCCc2ccccc21 (centres undefined)	3T3 cytotox inconclusive, HEK cytotox 89µM
c1ccc2c(CN3CCC[C@H]3c3nc(-c4ccc(OC5CCCCC5)nc4)no3)c[nH]c2c1	3T3 cytotox 32µM, HEK cytotox 35µM
Cc1ccc(NC(=O)Cn2c(-c3ccc(Cl)cc3)nc(C)c(CCO)c2=O)cc1	3T3 cytotox inconclusive, HEK cytotox 31.6µM
CN1CCC(Cn2ccc3c(N4CCOCC4)nc(-c4ccc5cn[nH]c5c4)cc32)CC1	3T3 cytotox 39.8µM, HEK cytotox 100µM
O=C(Nc1ccccc1)N1CCCC(Cn2c(C3CC3)nc3cccnc32)C1 (centres undefined)	none
CCc1ccc(CNC(=O)c2ccc3c(c2)N(CC)C2CCCCN2C3=O)cc1 (centres undefined)	3T3 cytotox inconclusive, HEK cytotox inconclusive
O=S(=O)(c1ccccc1)N1CCC(c2nc(CCOCC3CC3)no2)C1 (centres undefined)	3T3 cytotox inconclusive
CNC(=O)c1cccc(-c2cnc(Nc3ccc(F)c(Cl)c3)c3c2CCO3)c1	3T3 cytotox inconclusive, HEK cytotox 28.2µM, FLuc inh 10µM
O=C(NCc1cccc(Cl)c1)C1CCc2nnc(C3CCN([S+](=O)([O-])c4ccccc4Cl)CC3)n21 (centres undefined)	3T3 cytotox inconclusive, HEK cytotox inconclusive (no result: hNpr1 antagonist, FLuc inh)
CC1(c2ccccc2)N(Cc2ncccn2)C(=O)OC12CCN(Cc1cccc(OC(F)(F)F)c1)CC2 (centres undefined)	3T3 cytotox 40µM, GPT2 inhibitor inconclusive, HEK cytotox 50µM
Cc1cccc(CN2CCNc3cc(-c4ccnc(C)c4)ncc3C2)c1	3T3 cytotox inconclusive, HEK cytotox 40µM, FLuc inh inconclusive
O=c1cc(-c2cccnc2)oc2c(NCc3ccccc3)nccc12	3T3 cytotox 22.4µM, GPT2 inhibitor inconclusive, HEK cytotox inconclusive, FLuc inh inconclusive
Cc1nc(N2CCC(NC(=O)c3ccccc3Cl)CC2)cc(C(F)(F)F)n1	HEK cytotox inconclusive
Cc1ccc(Nc2ccnc(N3CCC(NC(=O)C(C)(C)C)CC3)n2)cc1	3T3 cytotox inconclusive, HEK cytotox inconclusive (no result: hNpr1 antagonist, FLuc inh)
Cc1ccc(CN2CCC3(CCNCC3)C2)c(Cl)c1Cl	3T3 cytotox inconclusive, HEK cytotox inconclusive
Cc1ccc(-c2cc3c(=O)n(CCNC(=O)Cc4ccccc4Cl)ccn3n2)cc1C	HEK cytotox inconclusive
CC(=O)N1CCN(c2nc3c(s2)CC(C(=O)NCc2cccc(Cl)c2)CC3)CC1 (centres undefined)	HEK cytotox inconclusive
COc1cccc(-c2ccc(C(=O)N3CCC(C(=O)N4CCN(Cc5ccccc5)CC4)CC3)cc2)c1	3T3 cytotox inconclusive, HEK cytotox inconclusive (no result: hNpr1 antagonist, FLuc inh)
O=C(c1cccc2[nH]ccc12)N1CCC(n2cc(-c3nc(-c4ccccc4)no3)nn2)CC1	hNpr1 antagonist inconclusive, 3T3 cytotox inconclusive, HEK cytotox 28µM
COc1ccc(CN2Cc3[nH]nc(-c4cccc(O)c4)c3CC2=O)cc1	3T3 cytotox 10µM, HEK cytotox inconclusive
Cc1nn2c(c1-c1ccccc1N1CCCC1)N(C(=O)C(C)C)CCC2	3T3 cytotox inconclusive, HEK cytotox 35µM
CC1=C[C@@H](CNS(C)(=O)=O)[C@H](C(C)C)C[C@H]1Cc1nc2ccc(Cl)cc2[nH]1	hNpr1 antagonist inconclusive, 3T3 cytotox inconclusive, HEK cytotox 100µM
Cn1cc(-c2cnc3[nH]cc(CC(=O)Nc4cccc(F)c4)c3c2)cn1	3T3 cytotox inconclusive, HEK cytotox 45µM
